The target in experiment [1] is Rap guanine nucleotide exchange factor 3 (Homo sapiens) (UniProt O95398). Nature of the experiment: Confirmatory qHTS for agonist of cAMP-regulated guanine nucleotide exchange factor 3 (EPAC1) (AID 1645881).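 Further: EPAC1 catalysed release of BODIPY-GDP from Rap1B seen as fluorescence loss; 100% = effect of cAMP agonist control; nearly all actives have a fitted effect of over 75% in size.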 On the technique in general: qHTS replaces the single test concentration by a dilution series.
Rap guanine nucleotide exchange factor 3 (Homo sapiens), sequence (O95398 whole entry, looked up): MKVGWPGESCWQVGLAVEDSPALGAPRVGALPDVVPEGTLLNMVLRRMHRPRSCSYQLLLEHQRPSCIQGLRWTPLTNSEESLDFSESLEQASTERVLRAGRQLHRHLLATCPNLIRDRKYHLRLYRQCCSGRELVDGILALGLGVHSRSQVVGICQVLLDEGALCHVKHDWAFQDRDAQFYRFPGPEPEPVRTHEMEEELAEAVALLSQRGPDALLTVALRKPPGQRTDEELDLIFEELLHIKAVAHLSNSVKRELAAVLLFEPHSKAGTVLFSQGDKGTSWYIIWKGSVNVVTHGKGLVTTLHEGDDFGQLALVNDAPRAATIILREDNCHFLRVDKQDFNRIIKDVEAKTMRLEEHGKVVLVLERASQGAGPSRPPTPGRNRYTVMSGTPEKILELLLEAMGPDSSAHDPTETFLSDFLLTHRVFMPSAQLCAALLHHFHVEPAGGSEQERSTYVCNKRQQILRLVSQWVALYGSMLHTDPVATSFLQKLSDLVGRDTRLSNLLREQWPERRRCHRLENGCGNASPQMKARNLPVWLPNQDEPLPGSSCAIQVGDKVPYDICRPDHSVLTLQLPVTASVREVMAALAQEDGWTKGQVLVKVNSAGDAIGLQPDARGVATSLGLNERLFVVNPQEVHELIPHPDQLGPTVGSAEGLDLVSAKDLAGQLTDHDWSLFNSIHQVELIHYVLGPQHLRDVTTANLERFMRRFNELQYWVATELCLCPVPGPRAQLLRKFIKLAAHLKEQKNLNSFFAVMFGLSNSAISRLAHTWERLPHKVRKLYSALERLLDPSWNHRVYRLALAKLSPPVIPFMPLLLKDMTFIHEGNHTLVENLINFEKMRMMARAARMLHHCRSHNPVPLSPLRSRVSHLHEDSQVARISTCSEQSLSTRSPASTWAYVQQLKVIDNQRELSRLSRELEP
In experiment [2] the target is Rap guanine nucleotide exchange factor 4 (Homo sapiens) (UniProt Q8WZA2). The experiment is described as follows: Confirmatory qHTS for agonist of cAMP-regulated guanine nucleotide exchange factor 4 (EPAC2) (AID 1645884).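 Further: nucleotide exchange releases bodipy-GDP from Rap1 and this lowers its fluorescence; on the % scale 0 is the no-effect control and ±100 the full control effect; nearly all actives have a fitted effect of over 65% in size.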
Rap guanine nucleotide exchange factor 4 (Homo sapiens), sequence (Q8WZA2 whole entry, looked up): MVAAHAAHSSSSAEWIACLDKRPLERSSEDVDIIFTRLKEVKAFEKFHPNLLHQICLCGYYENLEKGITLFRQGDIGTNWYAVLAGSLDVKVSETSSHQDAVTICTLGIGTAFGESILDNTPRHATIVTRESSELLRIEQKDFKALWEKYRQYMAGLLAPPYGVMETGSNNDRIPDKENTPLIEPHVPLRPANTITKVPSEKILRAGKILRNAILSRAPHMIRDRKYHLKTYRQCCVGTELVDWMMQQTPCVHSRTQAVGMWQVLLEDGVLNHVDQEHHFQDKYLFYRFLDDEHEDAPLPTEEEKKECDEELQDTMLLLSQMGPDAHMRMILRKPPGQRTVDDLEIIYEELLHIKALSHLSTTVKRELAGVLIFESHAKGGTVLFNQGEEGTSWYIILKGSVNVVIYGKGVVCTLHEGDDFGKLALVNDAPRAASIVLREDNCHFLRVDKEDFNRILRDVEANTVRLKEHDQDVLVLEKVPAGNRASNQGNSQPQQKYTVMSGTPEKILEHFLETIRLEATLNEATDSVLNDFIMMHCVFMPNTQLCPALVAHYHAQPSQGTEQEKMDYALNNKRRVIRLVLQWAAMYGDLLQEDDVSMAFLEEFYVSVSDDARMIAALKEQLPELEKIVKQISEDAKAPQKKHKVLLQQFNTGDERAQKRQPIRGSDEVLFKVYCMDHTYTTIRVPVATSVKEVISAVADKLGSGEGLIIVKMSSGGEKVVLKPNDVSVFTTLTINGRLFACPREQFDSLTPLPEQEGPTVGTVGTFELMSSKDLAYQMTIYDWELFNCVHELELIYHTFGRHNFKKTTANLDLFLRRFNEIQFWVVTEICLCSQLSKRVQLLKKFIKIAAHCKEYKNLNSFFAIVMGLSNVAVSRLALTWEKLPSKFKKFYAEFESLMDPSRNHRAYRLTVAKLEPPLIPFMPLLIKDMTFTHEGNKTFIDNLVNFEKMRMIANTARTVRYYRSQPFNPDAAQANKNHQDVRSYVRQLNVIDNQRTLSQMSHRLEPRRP
Experiment [3] has the same target. The experiment is described as follows: Confirmatory qHTS for antagonist of cAMP-regulated guanine nucleotide exchange factor 4 (EPAC2) (AID 1645885). Further: nearly all actives have a fitted effect of over 25% in size. Further: potency means the concentration at half of the fitted maximal effect. On activity change, negative = inhibition: on the % scale 0 is the no-effect control and ±100 the full control effect.
The target of experiment [4] is Rap guanine nucleotide exchange factor 3 (Homo sapiens) (UniProt O95398). Nature of the experiment: Counterscreen qHTS for antagonist of cAMP-regulated guanine nucleotide exchange factor 3 (EPAC1) (AID 1645888).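 Further: fluorescence loss as bound BODIPY-GDP is released from Rap1B; % of control where 0% means no effect.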 In outline:
(§1)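 Rap1B–BODIPY-GDP (250 nM) with 50 uM GDP; compounds pin-transferred to 9.74 nM–152 uM final (activator) or from 7.32 nM upwards (inhibitor). Fluorescence Ex/Em 480/540 nm read at 5 and 30 min, then after adding cAMP or buffer, at room temperature.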

For experiment [5] the target is unchanged. The experiment is described as follows: Counterscreen qHTS for agonist of cAMP-regulated guanine nucleotide exchange factor 3 (EPAC1) (AID 1645889). Further: % of control where 0% means no effect; nearly all actives have a fitted effect of over 40% in size. In outline: as §1
In general terms: The purpose of a counterscreen is to sort out artefacts and off-target activity.

SMILES strings stand for the structures. Inconclusive results are not listed. Unmarked numbers belong to inactive results. Activity calls are given as the source filed them. The call rests on the fitted dose curve; in most records, active means well fitted curve in the direction sought with a large enough effect; inconclusive means small, poorly fitted or top-dose-only effect, or another doubt; inactive means no such curve, though single readings can be large; an effect the other way counts as inactive or inconclusive.

In the case of `COc1cc(OC)cc(-c2cc3ccc(OC)cc3cn2)c1`, the Potency result in experiment [1], in experiment [2], in experiment [4] and in experiment [5] was “inactive” throughout. Besides, in experiment [3], the Potency is 30.1 µM (active).

Consider `O=C(O)c1cc(-c2ccc(/C=C3/SC(=S)N(Cc4ccccc4)C3=O)o2)ccc1Cl`, for which the Potency entry in experiment [1] and in experiment [3] was “inactive” in each case. Moreover, the activation in experiment [2] was -8.48% [at 17.1 µM, percent relative to cAMP agonist control]; in experiment [5], 7.37% [at 30.8 µM]. Besides, the activity change, negative = inhibition in experiment [4] was -11.2% [at 30.8 µM].

Consider `Cc1cc(Cl)ccc1OCCCC(=O)OCC(=O)c1c(N)n(C)c(=O)n(C)c1=O`, for which the Potency result in experiment [1] and in experiment [3] was “inactive” in each case. Moreover, the activation in experiment [2] is 11.9% [at 17.1 µM, percent relative to cAMP agonist control]; in experiment [5], 27.4% [at 30.8 µM]. For the same molecule, the activity change, negative = inhibition in experiment [4] is -16.7% [at 30.8 µM].

With `Cc1ccc(C)c(Cn2nc(-c3cc(C)ccc3C)ccc2=O)c1`, the Potency result in experiment [1], in experiment [2], in experiment [3], in experiment [4] and in experiment [5] was “inactive” each time.

As to `O=S(=O)(O)c1ccc(NN=Cc2ccccc2O)cc1`, the Potency entry in experiment [1] and in experiment [3] was “inactive” each time. In addition, the activation in experiment [2] was -8.55% [at 17.1 µM, percent relative to cAMP agonist control]; in experiment [5], 20.1% [at 30.8 µM]. Besides, the activity change, negative = inhibition in experiment [4] was 3.2% [at 30.8 µM].

As to `CC(C)C[C@H]1CNC(=O)C(=O)N1C[C@@H]1CCCN1C[C@H](Cc1ccc(O)cc1)N1C[C@H](Cc2ccccc2)N(CC2CCCCC2)C(=O)C1=O`, the Potency result in experiment [1], in experiment [2], in experiment [4] and in experiment [5] was “inactive” in each case. Moreover, the Potency in experiment [3] was 47.8 µM (active).

Consider `Cn1c(=O)c(C(=O)NNC(=O)c2ccccc2Br)c(O)c2ccccc21`, for which the Potency entry in experiment [1] and in experiment [3] was “inactive” each time. Moreover, the activation was 2.84% [at 17.1 µM, percent relative to cAMP agonist control] in experiment [2] and 8.96% [at 30.8 µM] in experiment [5]. In addition, the activity change, negative = inhibition in experiment [4] was -5.21% [at 30.8 µM].

`CCOC(=O)C1CCc2c(ccc3ccccc23)N1CCC#N` (stereo not given): the Potency result in experiment [1] and in experiment [3] was “inactive” throughout. Moreover, the activation is 0.813% [at 17.1 µM, percent relative to cAMP agonist control] in experiment [2] and 2.64% [at 30.8 µM] in experiment [5]. In experiment [4], the activity change, negative = inhibition was -15.2% [at 30.8 µM].

As for `CCC(C)[C@H]1COCCS(=O)(=O)N1Cc1ccc(Cl)cc1Cl` (stereo not given in full), the Potency result in experiment [1], in experiment [2], in experiment [3], in experiment [4] and in experiment [5] was “inactive” throughout.

`O=c1ccc(-c2ccccc2)nn1Cc1ccc(F)cc1Cl`: the Potency entry in experiment [1], in experiment [2], in experiment [3], in experiment [4] and in experiment [5] was “inactive” throughout.

As to `Cc1ccccc1Cn1nnc2c(=O)[nH]c(C3CCCN(C(=O)c4ccc(C(C)(C)C)cc4)C3)nc21` (stereo not given), the Potency result in experiment [1], in experiment [2], in experiment [3], in experiment [4] and in experiment [5] was “inactive” throughout.

`O=C(NNc1cc(N2CCOCC2)nc(N2CCOCC2)n1)c1ccc([N+](=O)[O-])cc1`: the Potency entry in experiment [1], in experiment [2], in experiment [3], in experiment [4] and in experiment [5] was “inactive” throughout.

In the case of `CCCCOc1c(Br)cc(/C=N/O)cc1OCC`, the Potency entry in experiment [1] and in experiment [3] was “inactive” each time. Besides, the activation in experiment [2] was 6.54% [at 17.1 µM, percent relative to cAMP agonist control]; in experiment [5] it was 5.43% [at 30.8 µM]. In addition, in experiment [4], the activity change, negative = inhibition was -12% [at 30.8 µM].

Regarding `CCC(CC)c1nnc(NC(=O)CSCc2c(C)noc2C)s1`, the Potency result in experiment [1], in experiment [2], in experiment [3], in experiment [4] and in experiment [5] was “inactive” throughout.

With `COc1ccc(-c2[nH]c(-c3ccc(F)cc3)nc2SCC(=O)Nc2ccc(OC)c(OC)c2)cc1`, the Potency entry in experiment [1], in experiment [2], in experiment [3], in experiment [4] and in experiment [5] was “inactive” in each case.

In the case of `CCOC(=O)C1Nc2ccc(C(F)(F)F)cc2C2C=CCC12` (stereo not given), the Potency result in experiment [1] and in experiment [3] was “inactive” in each case. The activation is 1.4% [at 17.1 µM, percent relative to cAMP agonist control] in experiment [2] and 11.6% [at 30.8 µM] in experiment [5]. In experiment [4], the activity change, negative = inhibition is -11.7% [at 30.8 µM].

Turning to `COc1ccc2c(c1)c(=O)oc1c(C)c(OCc3cc(C(=O)O)oc3C)ccc12`, the Potency entry in experiment [1], in experiment [2], in experiment [3], in experiment [4] and in experiment [5] was “inactive” each time.

`O=C(Nc1nc(-c2ccc(Cl)cc2)cs1)C1=COCCO1`: the Potency result in experiment [1] and in experiment [3] was “inactive” each time. In addition, the activation in experiment [2] was 5.12% [at 17.1 µM, percent relative to cAMP agonist control]; in experiment [5], 13.1% [at 30.8 µM]. Also, in experiment [4], the activity change, negative = inhibition was -14.7% [at 30.8 µM].

(Values after PubChem BioAssay (NCATS).)
